Assay results taken from PubChem BioAssay (NCATS).
Results filed as inconclusive are left out. Where a call stands in place of a potency, no number is given. Activity calls are given as the source filed them. Unless noted, the call rests on the fitted dose curve; in most records, active means well fitted curve in the direction sought with a large enough effect; inconclusive means small, poorly fitted or top-dose-only effect, or another doubt; inactive means no such curve, though single readings can be large; an effect the other way counts as inactive or inconclusive.

What was measured:
[1] = biological target: Cytochrome P450 1A2 (Homo sapiens) (UniProt P05177); assay: p450-cyp1a2 (AID 410; calls by dose curve; further: potency means the concentration at half of the fitted maximal effect)
Cytochrome P450 1A2 (Homo sapiens), sequence (P05177 whole entry, looked up): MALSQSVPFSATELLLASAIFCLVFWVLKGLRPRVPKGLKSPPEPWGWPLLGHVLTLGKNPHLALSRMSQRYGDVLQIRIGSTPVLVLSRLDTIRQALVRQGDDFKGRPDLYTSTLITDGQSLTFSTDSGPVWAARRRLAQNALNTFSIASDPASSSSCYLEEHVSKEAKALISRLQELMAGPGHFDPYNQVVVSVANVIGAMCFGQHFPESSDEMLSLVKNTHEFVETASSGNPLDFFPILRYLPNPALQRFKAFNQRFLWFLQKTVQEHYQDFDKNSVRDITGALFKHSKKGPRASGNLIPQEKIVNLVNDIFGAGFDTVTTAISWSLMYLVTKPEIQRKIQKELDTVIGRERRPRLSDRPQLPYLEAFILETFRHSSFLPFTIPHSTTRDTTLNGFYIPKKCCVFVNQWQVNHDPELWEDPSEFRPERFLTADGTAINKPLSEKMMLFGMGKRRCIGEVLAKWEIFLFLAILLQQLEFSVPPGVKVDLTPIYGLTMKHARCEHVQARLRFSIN
Outline: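 O-Demethylation of luciferin 6' methyl ether by human CYP1A2 is monitored as luciferase luminescence. Substrate sits at Km (100uM); enzyme is 20nM. Values are scaled to 57 uM furafylline as maximal inhibition.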

[2] = biological target: Glucocorticoid receptor (Homo sapiens) (UniProt P04150); assay: GR-GFP Redistribution (AID 450;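 active means compounds whose dose series gives a full or clear partial fitted curve of increased nuclear translocation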; further: potency means the concentration at half of the fitted maximal effect); conditions: U2OS GR-GFP nuclear translocation, laser cytometry, 2 h
Glucocorticoid receptor (Homo sapiens), sequence (P04150 whole entry, looked up, the tested form may be a part): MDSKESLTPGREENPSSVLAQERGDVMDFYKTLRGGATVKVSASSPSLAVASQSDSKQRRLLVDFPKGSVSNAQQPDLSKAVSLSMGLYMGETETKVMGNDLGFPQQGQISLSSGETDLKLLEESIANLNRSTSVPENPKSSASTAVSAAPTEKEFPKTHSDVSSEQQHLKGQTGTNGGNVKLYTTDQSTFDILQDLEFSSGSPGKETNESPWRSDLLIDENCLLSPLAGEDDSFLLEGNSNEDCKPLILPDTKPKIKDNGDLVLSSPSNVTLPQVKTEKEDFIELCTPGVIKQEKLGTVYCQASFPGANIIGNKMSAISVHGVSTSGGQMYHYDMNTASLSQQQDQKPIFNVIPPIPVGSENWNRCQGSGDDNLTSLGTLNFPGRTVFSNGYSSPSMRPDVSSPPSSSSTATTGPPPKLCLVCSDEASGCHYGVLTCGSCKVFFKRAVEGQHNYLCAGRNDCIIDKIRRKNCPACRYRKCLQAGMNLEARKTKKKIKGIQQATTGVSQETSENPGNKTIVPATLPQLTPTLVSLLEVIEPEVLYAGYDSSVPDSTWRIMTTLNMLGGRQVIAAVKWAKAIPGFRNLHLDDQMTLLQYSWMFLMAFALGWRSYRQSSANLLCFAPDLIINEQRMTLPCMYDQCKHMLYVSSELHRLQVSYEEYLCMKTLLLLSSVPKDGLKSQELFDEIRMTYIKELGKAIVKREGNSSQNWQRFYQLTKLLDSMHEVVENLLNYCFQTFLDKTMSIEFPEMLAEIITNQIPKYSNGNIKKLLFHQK

[3] = biological target: Glucocorticoid receptor (Homo sapiens) (UniProt P04150); assay: GR-EFC Redistribution (AID 451; calls by dose curve; further: potency means the concentration at half of the fitted maximal effect); conditions: CHO-K1 GR-EFC translocation, beta-gal luminescence, 2 h
Outline: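 Translocation of GR-ED fusion to nuclear EA restores b-gal, read by luminescence after 1 h room-temperature detection. Engineered CHO-K1 biosensor cells, 1,000/well, exposed 2 h at 37 C to titrations up to 46 uM final.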

[4] = biological target: Mitogen-activated protein kinase 10 (Mus musculus) (UniProt Q61831); assay: JNK3 AlphaScreen Assay (AID 530; active means well fitted curve in either direction with a large enough effect, not every such curve was filed as active;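 further: kinase came from lysate of stimulated human HepG2 cells; signal reports phosphorylation of biotinylated GST-cJun 1-79 at Ser73 with 10 µM ATP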)
Outline: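 qHTS titrations with 15 min compound pre-incubation before adding ATP (10 uM final). Read-out: AlphaScreen of Ser73-phosphorylated biotin-GST-cJun using HepG2 lysate JNK3 activated by IL-1β and TNFα.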

[5] = biological target: Cytochrome P450 3A4 (Homo sapiens) (UniProt P08684); assay: qHTS Assay for Inhibitors and Substrates of Cytochrome P450 3A4 (AID 884); further: potency means the concentration at half of the fitted maximal effect; nearly all actives have a fitted effect of over 50% in size
Cytochrome P450 3A4 (Homo sapiens), sequence (P08684 whole entry, looked up): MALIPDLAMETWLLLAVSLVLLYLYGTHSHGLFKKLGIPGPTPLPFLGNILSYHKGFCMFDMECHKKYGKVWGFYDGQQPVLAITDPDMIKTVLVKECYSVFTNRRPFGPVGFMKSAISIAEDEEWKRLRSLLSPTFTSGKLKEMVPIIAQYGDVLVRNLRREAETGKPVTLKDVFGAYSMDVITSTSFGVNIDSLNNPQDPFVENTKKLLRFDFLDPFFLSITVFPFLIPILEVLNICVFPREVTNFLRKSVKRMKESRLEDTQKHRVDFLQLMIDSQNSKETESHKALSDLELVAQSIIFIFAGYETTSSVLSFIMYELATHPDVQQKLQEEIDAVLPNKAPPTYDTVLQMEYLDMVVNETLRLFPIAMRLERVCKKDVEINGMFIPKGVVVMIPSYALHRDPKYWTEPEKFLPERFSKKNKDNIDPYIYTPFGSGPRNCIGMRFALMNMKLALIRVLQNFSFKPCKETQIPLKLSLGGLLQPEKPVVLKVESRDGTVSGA
Outline: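 Luminescent readout of luciferin produced by CYP3A4 (20 nM) dealkylation of Luciferin-PPXE, 25 uM (its KM). NADPH-driven reaction ran 60 min at RT after 10 min compound preincubation; data scaled to 57 uM ketoconazole as 100% inhibition.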

[6] = biological target: Cytochrome P450 3A4 (Homo sapiens) (UniProt P08684); assay: qHTS Assay for Activators of Cytochrome P450 3A4 (AID 885); further: nearly all actives have a fitted effect of over 65% in size
Outline: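 CYP3A4 activity: Luciferin-PPXE O-dealkylation, 25uM substrate, 200mM KPO4, RT throughout. Read-out is luciferase luminescence; higher values reflect activation.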

[7] = biological target: Cytochrome P450 2C19 (Homo sapiens) (UniProt P33261); assay: qHTS Assay for Inhibitors and Substrates of Cytochrome P450 2C19 (AID 899); further: potency means the concentration at half of the fitted maximal effect; nearly all actives have a fitted effect of over 60% in size
Cytochrome P450 2C19 (Homo sapiens), sequence (P33261 whole entry, looked up): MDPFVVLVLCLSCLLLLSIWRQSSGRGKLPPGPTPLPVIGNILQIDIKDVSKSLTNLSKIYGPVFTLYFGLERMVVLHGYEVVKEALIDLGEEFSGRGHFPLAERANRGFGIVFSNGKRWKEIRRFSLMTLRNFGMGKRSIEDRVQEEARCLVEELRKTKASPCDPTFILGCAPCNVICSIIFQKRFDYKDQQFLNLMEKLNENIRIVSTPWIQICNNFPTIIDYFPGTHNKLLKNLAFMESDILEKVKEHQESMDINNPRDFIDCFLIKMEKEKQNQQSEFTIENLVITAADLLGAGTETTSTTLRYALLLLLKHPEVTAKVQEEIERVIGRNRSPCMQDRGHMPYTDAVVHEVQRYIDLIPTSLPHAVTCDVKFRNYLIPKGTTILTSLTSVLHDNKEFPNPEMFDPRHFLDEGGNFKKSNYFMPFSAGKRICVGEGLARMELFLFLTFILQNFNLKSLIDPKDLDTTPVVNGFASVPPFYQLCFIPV
Outline: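 Luminescence readout of luciferin formed from 10uM Luciferin-H EGE (KM level) by 5 nM CYP2C19 in 50mM KPO4. 60 min NADPH-driven reaction at 37C after 10 min compound preincubation; data scaled to 57uM ketoconazole inhibition.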

[8] = biological target: DNA dC->dU-editing enzyme APOBEC-3G (Homo sapiens) (UniProt Q9HC16); assay: qHTS for inhibitors of Vif-A3G interactions: Validation (AID 588379)
DNA dC->dU-editing enzyme APOBEC-3G (Homo sapiens), sequence (Q9HC16 whole entry, looked up): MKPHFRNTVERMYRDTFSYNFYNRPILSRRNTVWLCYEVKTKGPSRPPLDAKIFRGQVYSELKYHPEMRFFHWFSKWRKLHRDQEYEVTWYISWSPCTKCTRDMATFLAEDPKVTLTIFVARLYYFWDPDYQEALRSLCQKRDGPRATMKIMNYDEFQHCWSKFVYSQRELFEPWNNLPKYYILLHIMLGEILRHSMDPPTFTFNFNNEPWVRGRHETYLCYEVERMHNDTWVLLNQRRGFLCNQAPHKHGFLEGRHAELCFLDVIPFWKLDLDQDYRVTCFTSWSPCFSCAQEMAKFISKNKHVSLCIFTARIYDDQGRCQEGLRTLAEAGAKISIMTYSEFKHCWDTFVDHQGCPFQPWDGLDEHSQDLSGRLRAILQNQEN
Outline: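 Yellow fluorescence (Ex 488, Em 500-530) of Vif-coexpressing HeLa A3G-eYFP cells, scanned by Acumen cytometer, reports blocked A3G degradation. Cells plated at 700/well overnight at 37 deg C before compound addition, then a further overnight compound incubation at 37 deg C.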

[9] = test system: Zika virus NS2B-NS3 protease; assay: Primary screen GU AMC qHTS for Zika virus inhibitors (AID 1347154); further: nearly all actives have a fitted effect of over 70% in size
Outline: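 Fluorogenic AMC-substrate cleavage by noncovalent NS2B-NS3 protease complex (25 nM, pH 8.0 Tris buffer with Tween 20) followed for 15 minutes at room temperature (~20% conversion). Percent inhibition from ex340/em450 signal change, fitted by 4-parameter Hill equation.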

[10] = Confirmatory qHTS for small molecule stabilizers of the endoplasmic reticulum resident proteome: Secreted ER Calcium Modulated Protein (SERCaMP) assay (AID 1508628); further: nearly all actives have a fitted effect of over 40% in size
Outline: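 Reporter secretion upon ER calcium depletion (100 nM thapsigargin, 4 h, 37C) is measured as medium luminescence with coelenterazine, after 16 h compound pretreatment of SH-SY5Y-GLuc-SERCaMP cells; primary at three concentrations up to 38.3 uM, follow-up at 11 (up to 76.6 uM).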

[11] = Primary qHTS for small molecule stabilizers of the endoplasmic reticulum resident proteome: Secreted ER Calcium Modulated Protein (SERCaMP) assay (AID 1508630)
Outline: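 The SH-SY5Y reporter protocol was run at 3 concentrations up to 38.3 uM (primary) or 11 concentrations (follow-up): 16 h compound, 100 nM thapsigargin for 4 h, then extracellular luciferase luminescence.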

[12] = qHTS Assay for Lipid Storage Modulators (AID 1519; calls by dose curve); conditions: Drosophila S3 cells, BODIPY lipid droplet/cell ratio, laser cytometry, cells loaded with oleic acid
Outline: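 Cells seeded at 5,000 per well were treated with compounds over a concentration series and loaded with oleic acid (400 uM, as added). Lipid droplet fluorescence (488 nm excitation, 500-530 nm channel) was read by laser-scanning cytometry and normalized to 20 uM Triacsin C.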

Structure (SMILES)	Potency [1]	Potency [2]	Potency [3]	outcome [4]	Potency [5]	Potency [6]	Potency [7]	Potency [8]	Potency [9]	Potency [10]	Potency [11]	activity change, negative = inhibition ([12]; at 57.5 µM (top of the series))	max response ([12]; measured here: cell count channel max response) [%]	max response ([12]; measured here: lipid channel max response) [%]
CN(C(=O)Cc1ccc(Cl)c(Cl)c1)[C@H](CN1CCCC1)c1ccccc1	31.6 µM (active)	> 46 µM (inactive)	> 46 µM (inactive)	inactive	6.31 µM (active)	inactive	0.316 µM (active)	inactive	inactive	inactive	inactive			
O[C@@H]1[C@H](O)[C@H]2[C@@H](O)CCN2C[C@@H]1O		> 46 µM (inactive)	> 46 µM (inactive)	inactive				inactive	inactive	inactive	inactive	-2.53% (inactive)	7.43	6.33
